Compound activity: PubChem, National Center for Advancing Translational Sciences (NCATS)
BAZ2B inh: BAZ2B (human) inhibition; AlphaScreen BAZ2B-H3K14Ac peptide displacement; Potency, µM (top dose mostly 114 µM), without a hit: at the top dose activity change, negative = inhibition, hits mostly inhibitors; 4.4% of 360,000 active; AID 504333; note: potency is the fitted concentration of half-maximal effect; % is set by controls: 0 for no effect and ±100 for the full control effect; nearly all actives have a fitted effect of over 60% in size
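In this displacement format the biotinylated H3(5-23) peptide acetylated at Lys14 serves as ligand at 50 nM, with BAZ2B at 50 nM in PBS pH 7.4 containing 0.01% Tween-20. Donor and acceptor beads are 10 ug/mL final.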
Six1-Eya2 blk: inhibitors of human Six1/Eya2 interaction. Q15475+O00167. AlphaScreen GST-Six1/His-Eya2 binding, biochemical; active compounds read low. activity change, % (test concentration not listed). 0.56% of 360,000 active; in the data active = activity change below about -65%; inconclusive = mostly about -30% to -63%; note: % is set by controls: 0 for no effect and ±100 for the full control effect
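Six1/Eya2 binding was read as AlphaScreen signal after compounds were pinned into GST-Six1 plus His-tagged Eya2 (5X stock 250/500 nM) in pH 8.0 Tris/NaCl/TCEP buffer, beads added, then incubated 1 h, 37 C, dark.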
JMJD2A Tudor inh: blocks the human JMJD2A Tudor domain; Potency, µM (top dose mostly 114 µM), inactives show at the highest dose activity change, negative = inhibition, usual class: inhibitors; O75164; 4.4% of 390,000 active; AlphaScreen JMJD2A-Tudor / H3K4me3 peptide binding; note: potency is the fitted concentration of half-maximal effect; % is set by controls: 0 for no effect and ±100 for the full control effect; nearly all actives have a fitted effect of over 50% in size
G9a inh: blocks human histone lysine methyltransferase G9a. Q96KQ7. G9a H3K9 monomethylation, AlphaScreen, 2 h. Potency, µM (series often up to 102 µM), for inactives: top-dose activity, negative = inhibition, actives largely listed as inhibitors. 8.8% of 350,000 active; note: potency is the fitted concentration of half-maximal effect; % is set by controls: 0 for no effect and ±100 for the full control effect; nearly all actives have a fitted effect of over 75% in size
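Compounds were preincubated with 20 nM G9a for 15 min, after which biotinylated H3K9 peptide (500 nM) and SAM (20 uM) started a 2 h room-temperature reaction. Monomethylated product was quantified by antibody-based AlphaScreen chemiluminescence.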
HP1b binding inh: blocks HP1-beta chromodomain binding to methylated histone tails; P83916; AlphaScreen HP1-beta / biotin-H3K9me3 peptide binding; Potency, µM (highest dose often 114 µM), for the others: top-dose activity change, negative = inhibition, most hits filed as inhibitors; 0.56% of 390,000 active; AID 540317; note: potency is the fitted concentration of half-maximal effect; nearly all actives have a fitted effect of over 70% in size
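AlphaScreen: HP1-beta (50 nM) preformed 30 min with biotin-H3(1-18)K9me3 peptide (50 nM) in PBS pH 7.4, 0.01% Tween-20. Compound added for 30 min at RT, then streptavidin donor/nickel chelate acceptor beads (10 ug/mL) for 30 min.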
CtBP-E1A blk: blocks the CtBP interaction with E1A | activity change, % (no concentration beside the values) | AlphaScreen GST-E1A/His-CtBP binding, 1536-well; active compounds read low | 0.49% of 340,000 active; in the data active = activity change below about -65%; inconclusive = mostly about -30% to -63%; note: % is set by controls: 0 for no effect and ±100 for the full control effect
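GST-E1A and His-tagged CtBP (125 nM each as 5X stock) were preincubated with pin-transferred compound for 2 h at 37 °C in the dark, then glutathione donor and nickel acceptor beads were added for 1 h before AlphaScreen reading.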
An asterisk follows results filed as active; [ ] = dose if it differs, or a comment. Only some compounds are listed: those with a hit (about 10% of all), similar ones and a draw of the others. Unless noted, calls come from the whole dose curve; as a rule, active = well fitted inhibition curve with a large enough effect; inconclusive = small, poorly fitted or top-dose-only effect; inactive = no such curve, though single readings can be large or run the other way.

Results for CCC(C)c1ccccc1OCCCCN1CCCC1 (stereo unspecified) ?
BAZ2B inh: inconclusive; Six1-Eya2 blk: 3; JMJD2A Tudor inh: 3.2µM*; G9a inh: inconclusive; HP1b binding inh: -11%; CtBP-E1A blk: 2

Results for CCOc1ccccc1CNC(=O)c1ccc(NC(=O)C2=C(C)OCCS2)cc1 ?
BAZ2B inh: inconclusive; Six1-Eya2 blk: -9; JMJD2A Tudor inh: -34%; G9a inh: 32µM*; HP1b binding inh: 29%; CtBP-E1A blk: -17

Results for c1ccc(CCNc2c3c(nc4ncnn24)CCC3)cc1 ?
BAZ2B inh: 28%; Six1-Eya2 blk: -2; JMJD2A Tudor inh: -16%; G9a inh: -2%; HP1b binding inh: 21%; CtBP-E1A blk: -6

What do the screens show for `CCOc1ccc(/C=C2\SC(=S)N(CCC(=O)Nc3ccc(C(=O)O)cc3)C2=O)cc1`?
BAZ2B inh: 22µM*; Six1-Eya2 blk: -3; JMJD2A Tudor inh: 25µM*; G9a inh: 28µM*; HP1b binding inh: inconclusive; CtBP-E1A blk: -30

What do the screens show for `CC(C)(C)c1ccc(-c2nc(SCC(=O)Nc3ccc(Cl)cc3)[nH]c(=O)c2C#N)cc1`?
BAZ2B inh: 79µM*; JMJD2A Tudor inh: -32%; G9a inh: -16%[59 µM]; HP1b binding inh: 24%

How did Cc1cccn2c(=O)c(/C=C(\C#N)C(N)=O)c(N3CCN(c4cccc(Cl)c4)CC3)nc12 do in these assays?
BAZ2B inh: -34%; Six1-Eya2 blk: inconclusive; JMJD2A Tudor inh: inconclusive; G9a inh: 22µM*; HP1b binding inh: -11%; CtBP-E1A blk: inconclusive

What do the screens show for `CC(=O)/C=C1\C(=O)N(C)c2ccccc21`?
G9a inh: 8.9µM*

What do the screens show for `CCCN(C(=O)c1c(C)oc2ncn(CC(C)C)c(=O)c12)c1ccccc1C`?
BAZ2B inh: 8%[57.1 µM]; JMJD2A Tudor inh: -17%; G9a inh: -8%[59 µM]; HP1b binding inh: 4%

Results for CC(C)OCc1cc(CN2CCN(c3cccc(C(F)(F)F)c3)CC2)c(O)c2ncccc12 ?
BAZ2B inh: 25µM*; JMJD2A Tudor inh: inconclusive; G9a inh: 2%[59 µM]; HP1b binding inh: 45%

How did O=C(Cn1[nH]c(=O)c2ccccc2c1=O)OCC(=O)c1ccccc1Cl do in these assays?
BAZ2B inh: 4%; Six1-Eya2 blk: 9; JMJD2A Tudor inh: -7%; G9a inh: 9%[0.501 µM]; HP1b binding inh: 26%; CtBP-E1A blk: -21

Results for COc1ccc(/C=C/C(=O)OCC(=O)Nc2ccc(Cl)c(S(=O)(=O)N(C)C)c2)cc1OC ?
BAZ2B inh: -3%; Six1-Eya2 blk: -6; JMJD2A Tudor inh: inconclusive; G9a inh: 12%[59 µM]; HP1b binding inh: -4%; CtBP-E1A blk: -17

What do the screens show for `O=C(COc1ccccc1O)Nc1ccccc1Cl`?
BAZ2B inh: 6%; Six1-Eya2 blk: 0; JMJD2A Tudor inh: 12%; G9a inh: -60%[2.33 µM]; HP1b binding inh: 27%; CtBP-E1A blk: 4

How did Cc1ccc(C2=NOC(=O)/C2=C\c2ccccc2)cc1 do in these assays?
Six1-Eya2 blk: -4; JMJD2A Tudor inh: -12%; HP1b binding inh: 40%

Results for Cc1c2c(nc3ccccc13)CCC(C(C)(C)C)C2 (stereo unspecified) ?
BAZ2B inh: -9%; Six1-Eya2 blk: 6; JMJD2A Tudor inh: 9%; G9a inh: 50µM*; HP1b binding inh: 50%; CtBP-E1A blk: 7

How did COc1ccc(-c2nc3c4ccccc4ccn3c2CC2CCCCC2)cc1OC do in these assays?
Six1-Eya2 blk: 3; CtBP-E1A blk: -21

Results for O=S(=O)(Nc1nc(-c2sccc2Cl)cs1)c1cc(Cl)ccc1Cl ?
BAZ2B inh: 50µM*; Six1-Eya2 blk: -4; JMJD2A Tudor inh: 50µM*; G9a inh: inconclusive; HP1b binding inh: inconclusive; CtBP-E1A blk: 1

Results for COc1ccc(C(=O)NCCc2sc(-c3ccc(Cl)cc3)nc2C)c(OC)c1 ?
BAZ2B inh: -13%; JMJD2A Tudor inh: inconclusive; G9a inh: -1%[59 µM]; HP1b binding inh: 3%[57 µM]

What do the screens show for `COc1ccccc1-n1ccnc1SCC(=O)NCc1ccco1`?
BAZ2B inh: -39%; Six1-Eya2 blk: -10; JMJD2A Tudor inh: 40µM*; G9a inh: -38%; HP1b binding inh: -31%; CtBP-E1A blk: 7

Results for O=C(COC(=O)C1CCC1)NCc1ccccc1 ?
BAZ2B inh: -1%; Six1-Eya2 blk: 3; JMJD2A Tudor inh: -9%; G9a inh: 6%[59 µM]; HP1b binding inh: 26%; CtBP-E1A blk: 7

How did O=C(COc1ccc(Cl)cc1)Nc1nc(-c2ccncc2)cs1 do in these assays?
BAZ2B inh: -17%; Six1-Eya2 blk: 6; JMJD2A Tudor inh: -32%; G9a inh: 7.9µM*; HP1b binding inh: inconclusive; CtBP-E1A blk: 3

What do the screens show for `Cc1ccc(-n2nnnc2SCC(=O)NCCc2ccccc2)cc1C`?
BAZ2B inh: 4%; JMJD2A Tudor inh: 6%; G9a inh: -3%[59 µM]; HP1b binding inh: 34%

Results for CC(=O)Nc1cccc(-n2c(=O)n(Cc3ccccc3)c(=O)c3[nH]cnc32)c1 ?
BAZ2B inh: -16%; Six1-Eya2 blk: -6; JMJD2A Tudor inh: -1%; G9a inh: 0%; HP1b binding inh: 22%; CtBP-E1A blk: -5

Results for Cc1ccccc1CNC(=O)C1CCCN(c2nnc(-n3c(C)ccc3C)s2)C1 (stereo unspecified) ?
BAZ2B inh: -8%; JMJD2A Tudor inh: -31%; G9a inh: 4%[59 µM]; HP1b binding inh: 35%

Results for CC(C)CCn1c(=O)c2sccc2n2c(CCCC(=O)Nc3ccc(C(C)C)cc3)nnc12 ?
BAZ2B inh: 0%; JMJD2A Tudor inh: -16%; G9a inh: -5%[59 µM]; HP1b binding inh: 11%

What do the screens show for `Cc1ccc(CNCC(=O)Nc2ccc(N3CCOCC3)cc2)cc1`?
BAZ2B inh: 35µM*; Six1-Eya2 blk: 3; JMJD2A Tudor inh: 1.4µM*; HP1b binding inh: 40µM*; CtBP-E1A blk: -6

How did COc1cc(-c2n[nH]c(=S)n2-c2cc(C(F)(F)F)ccc2Cl)cc(OC)c1OC do in these assays?
BAZ2B inh: -33%; Six1-Eya2 blk: -3; JMJD2A Tudor inh: -15%; G9a inh: inconclusive; HP1b binding inh: 29%; CtBP-E1A blk: 1

Results for Cc1ccc(NC(=O)C(NC2CCCc3ccccc32)c2ccccc2)c([N+](=O)[O-])c1 (stereo unspecified) ?
BAZ2B inh: 45µM*; Six1-Eya2 blk: -26; JMJD2A Tudor inh: 4.5µM*; G9a inh: 11µM*; HP1b binding inh: 25µM*; CtBP-E1A blk: -26
